# Results reported in PubChem BioAssay (NCI).
# The panel holds about 83,000 compounds, 20% with a hit somewhere; the sample as a whole holds those more often.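 Step 1: grow cells in 96-well plates. Step 2: add test compound at a single concentration. Step 3: incubate 48 h. Step 4: record percent growth.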 Values without a mark were called inactive. Active and inactive are the calls of the source. The calls were made as follows: active = growth percent below 10; inactive = the rest.
# Experiments:
# Assay in all cases: NCI-60 one-dose screen, 48 h (100 = growth as untreated, 0 = no growth, -100 = all killed)
# Conditions in all cases: 10 µM unless noted
# HCT-15 colon = tested on: HCT-15 colon
# HT29 colon = tested on: HT29 colon
# SNB-75 CNS = tested on: SNB-75 CNS
# SNB-19 CNS = tested on: SNB-19 CNS
# U251 CNS = tested on: U251 CNS
# PC-3 prostate = tested on: PC-3 prostate
# SK-MEL-5 melanoma = tested on: SK-MEL-5 melanoma
# UACC-62 melanoma = tested on: UACC-62 melanoma
# LOX IMVI melanoma = tested on: LOX IMVI melanoma
# SK-MEL-28 melanoma = tested on: SK-MEL-28 melanoma
Structure (SMILES),growth (HCT-15 colon),growth (HT29 colon),growth (SNB-75 CNS),growth (SNB-19 CNS),growth (U251 CNS),growth (PC-3 prostate),growth (SK-MEL-5 melanoma),growth (UACC-62 melanoma),growth (LOX IMVI melanoma),growth (SK-MEL-28 melanoma)
O=C(/C=C/c1ccco1)Nc1ncc(Cc2cc(Cl)ccc2Cl)s1,13.5%,9.68% (active),16.6%,44.8%,18.9%,25.3%,15.2%,26.9%,25.9%,57%
COC(=O)c1c(C)nc(C)c2c1C(=O)C=C(NCc1ccccc1)C2=O,73.3%,92%,88.9%,93.2%,99%,75.6%,51.4%,65.8%,61.7%,108%
CC(C)Cc1nc(Nc2ccccc2)[nH]c(=O)c1C#N,60.5%,51.7%,62.4%,54.8%,55.8%,38%,48.7%,19.5%,48.7%,55.9%
CC(C)(C)c1ccc(S(=O)(=O)Oc2ccc(-c3sc4cc(OS(=O)(=O)c5ccc(C(C)(C)C)cc5)ccc4c3C(=O)c3ccc(OCCN4CCCCC4)cc3)cc2)cc1,97.8%,90.8%,56.6%,97.6%,103%,88.8%,99.6%,95%,99.9%,97.8%
CCCCCCCCCCCCCCCCCCOc1ccccc1CC(=O)NCC[N+](C)(C)C,87.4%,12.5%,22.9%,12.5%,-58.5% (active),-33% (active),63.7%,42%,33.4%,80.1%
CCOC(=O)c1c(C)nc2c(c1N)C(=O)C(=O)N2Cc1ccc(OC)cc1,22.7%,26.5%,30%,80%,38.1%,47.9%,81%,53.3%,61.1%,76.7%
O=C1/C(=C/c2ccccn2)SC(=S)N1N1CCOCC1,102%,103%,90.4%,101%,98.1%,94.6%,99.2%,92.8%,97.8%,105%
CCCCCCCCn1ccc2cc(NC(=O)CN=[N+]=[N-])ccc21,96.8%,104%,99.6%,97.1%,88.7%,91.2%,98%,84.2%,104%,109%
Cc1cc(NCCCNc2ccnc3cc(Cl)ccc23)nc(Nc2ccc(C(=O)N3CCCCC3)cc2)n1,0.549% (active),-5.41% (active),26.7%,25.6%,-8.28% (active),50.5%,-98.5% (active),-71.2% (active),-77.1% (active),-71.2% (active)
c1cc(OCCCCCOc2cccc(-c3nc4ccccc4[nH]3)c2)cc(-c2nc3ccccc3[nH]2)c1,12.3%,5.53% (active),31.4%,22.3%,6.76% (active),-13.1% (active),-81.5% (active),8.55% (active),-27.8% (active),18.7%
COc1ccc(C/C(C)=C(\c2ccc(Cl)cc2)c2ccc(OCCN3CCCC3)cc2)cc1,40.2%,19.6%,88.5%,92.1%,61.1%,77.8%,89.7%,90.8%,82.9%,91.4%
CCCc1cc(=O)oc2c(C(=O)CC(C)C)c(O)c(CC=C(C)C)c(O)c12,16.9%,57.3%,52.6%,21.5%,22.5%,6.87% (active),-45.8% (active),-1.35% (active),33.8%,26.3%
Cn1c(C#N)ccc1-c1ccc(F)c(NC(=O)c2ccc(F)cc2)c1,66.6%,47.5%,71.4%,84.1%,73.4%,80.9%,75.9%,60.8%,69.8%,86.5%
COC(=O)/C=C1/SC(=Nc2ccc(F)cc2)N(CCc2c[nH]c3ccc(O)cc23)C1=O,23.6%,36.7%,43.2%,46.6%,25.6%,33.3%,44.9%,23.5%,-10.7% (active),51.8%
O=S(O)c1cc(Cl)cc(Cl)c1OCc1ccccc1,112%,104%,98.7%,102%,93.7%,84.5%,96.3%,107%,108%,105%
Nc1ncnc2c1N=C(c1ccc(Cl)cc1)CC(c1cccc(Nc3ccnc4cc(Cl)ccc34)c1)N2 (stereo not given),21.1%,36.3%,60.4%,79.6%,50%,55.4%,61.9%,81.2%,45.5%,86.8%
CN1CCN(c2ccc(NC3=CC(=O)c4ncncc4C3=O)cc2)CC1,-71.7% (active),-29% (active),-94.7% (active),-91.9% (active),-82.3% (active),-8.86% (active),-94% (active),-89.8% (active),-63.8% (active),-75.3% (active)
O=c1cc(-c2ccccc2)nc(SCc2nc3cc(Cl)c(Cl)cc3[nH]2)[nH]1,98%,96.4%,86%,109%,99.9%,103%,105%,105%,98%,111%
C/C(=N\Nc1ccccc1)c1ccc(NC2=CC(=O)c3ccccc3C2=O)cc1,31.9%,75.3%,51.1%,85.7%,45.8%,40.1%,-10.5% (active),-7.92% (active),21.4%,65.9%
CC(C)(C)CC(C)(C)Nc1c(-c2c(O)c3ccccc3oc2=O)nc2sc3ccccc3n12,20%,34.8%,49.7%,26.1%,25.5%,34.9%,42%,30.4%,36.4%,58.2%
O=C(NNc1nc2cc(F)ccc2n2c(CN3CCOCC3)ccc12)c1ccccc1,16.9%,1.95% (active),46.1%,18.8%,-34.5% (active),22.9%,-9.55% (active),-4.27% (active),-39.6% (active),15.7%
C=C(C)[C@@H]1CC[C@]2(C)[C@H](C=CC3=C4C[C@@](C)(CO)CC[C@]4(C)CC[C@]32C)[C@@]1(C)CCCN,-82% (active),-38.7% (active),-6.45% (active),34.3%,-64.5% (active),-34% (active),17.5%,77.6%,-100% (active),-79.8% (active)
COc1cc2c(cc1OCCCN1CCN(C(=S)SCCC(C#N)(c3ccccc3)c3ccccc3)CC1)N=C[C@@H]1CCCN1C2=O,-89.5% (active),-89.3% (active),-91.5% (active),-44.4% (active),-95.7% (active),-34.9% (active),-100% (active),-72% (active),-100% (active),-82.6% (active)
ClC(Cl)c1nc(-c2ccccc2)n2nc(-c3ccccc3)cc2n1,-16% (active),1.24% (active),-37.5% (active),6.64% (active),-14.9% (active),17.2%,84.4%,68.4%,72.1%,25.5%
O=C(/C=C/c1ccccc1)N(C1CCCCC1)C1CCCCC1,86.3%,68.6%,81.4%,87.7%,84.3%,60.2%,89.9%,75%,92.3%,97.9%
COc1cc2ncnc(Nc3ccc(F)c(Cl)c3)c2cc1OCC(=O)N1CCOCC1,96.6%,91.8%,102%,86%,102%,94.3%,98.4%,86.6%,97.8%,106%
